Reference: PubChem BioAssay (Tox21)
Inconclusive results are not listed. Activity calls are given as the source filed them. Unless noted, calls follow the shape of the full dose curve.

Key:
[1] = qHTS assay to identify small molecule agonists of the peroxisome proliferator-activated receptor delta (PPARd) signaling pathway - cell viability counter screen (AID 743211; active = well fitted curve in the direction sought with a large enough effect in the repeat runs; an effect the other way counts as inactive or inconclusive; also: % is scaled to controls: 0 for no effect and ±100 for the full control effect; nearly all actives have a fitted effect of over 55% in size)
Outline: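 Viability was measured as CellTiter-Glo luminescence (30 min, room temperature) in the same wells as the beta-lactamase readout. GeneBLAzer PPARd UAS-bla HEK293H cells received compound after 5 h plating and were incubated 17 h at 37 C.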

[2] = molecular target: Peroxisome proliferator-activated receptor delta (Homo sapiens) (UniProt Q03181); assay: qHTS assay to identify small molecule agonists of the peroxisome proliferator-activated receptor delta (PPARd) signaling pathway (AID 743212); also: % is scaled to controls: 0 for no effect and ±100 for the full control effect
Chain of Peroxisome proliferator-activated receptor delta (Homo sapiens) (Q03181 whole entry, looked up): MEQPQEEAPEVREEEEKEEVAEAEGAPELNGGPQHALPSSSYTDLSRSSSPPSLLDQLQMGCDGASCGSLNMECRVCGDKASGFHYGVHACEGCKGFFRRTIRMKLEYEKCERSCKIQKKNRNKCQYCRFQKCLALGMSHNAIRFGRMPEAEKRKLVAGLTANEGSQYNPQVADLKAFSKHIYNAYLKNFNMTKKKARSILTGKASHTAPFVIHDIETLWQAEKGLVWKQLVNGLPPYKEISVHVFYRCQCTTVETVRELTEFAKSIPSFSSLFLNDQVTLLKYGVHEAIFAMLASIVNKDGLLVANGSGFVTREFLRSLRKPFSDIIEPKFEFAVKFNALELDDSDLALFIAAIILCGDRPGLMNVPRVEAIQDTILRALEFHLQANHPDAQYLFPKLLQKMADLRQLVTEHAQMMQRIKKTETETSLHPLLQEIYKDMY
Outline: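 HEK293H PPARd-bla cells; 5 h preincubation 37 C/5% CO2; compound (DMSO) 37 C; LiveBLAzer B/G FRET substrate 2 h RT; fluorescence intensity.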

[3] = qHTS assay to identify small molecule antagonists of the peroxisome proliferator-activated receptor delta (PPARd) signaling pathway - cell viability counter screen (AID 743213; active = well fitted curve in the direction sought with a large enough effect in the repeat runs; an effect the other way counts as inactive or inconclusive; also: % is scaled to controls: 0 for no effect and ±100 for the full control effect; nearly all actives have a fitted effect of over 50% in size)
Outline: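 HEK293H PPARd UAS-bla cells, 5 h pre-incubation, compound + L165041 300 nM final, 17 h 37 C; B/G FRET substrate 2 h RT; then CellTiter-Glo 30 min RT, luminescence.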

[4] = molecular target: Peroxisome proliferator-activated receptor delta (Homo sapiens) (UniProt Q03181); assay: qHTS assay to identify small molecule antagonists of the peroxisome proliferator-activated receptor delta (PPARd) signaling pathway (AID 743215; active = well fitted inhibition curve with a large enough effect in the signal ratio in the repeat runs, not every such curve was filed as active; the % refers to the signal ratio;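 also: cells stimulated with agonist L165041 at 300 nM final during compound exposure; series mostly up to about 62 µM; % is scaled to controls: 0 for no effect and ±100 for the full control effect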)
Outline: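 With L165041 present at 300 nM final, compounds were incubated 17 h at 37 C on PPARd UAS-bla HEK293H cells. A FRET-based beta-lactamase substrate was then applied for 2 h at room temperature and fluorescence intensity recorded.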

[5] = qHTS assay to identify small molecule agonists of the farnesoid-X-receptor (FXR) signaling pathway - cell viability counter screen (AID 743218; active = well fitted curve in the direction sought with a large enough effect in the repeat runs; an effect the other way counts as inactive or inconclusive; also: % is scaled to controls: 0 for no effect and ±100 for the full control effect; nearly all actives have a fitted effect of over 45% in size)
Outline: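 After 16 h at 37 C with test compounds, FXR-bla HEK 293T cells were given LiveBLAzer B/G substrate for 2 h at RT and then CellTiter-Glo; luminescence was taken after 30 min.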

[6] = qHTS assay to identify small molecule antagonists of the farnesoid-X-receptor (FXR) signaling pathway - cell viability counter screen (AID 743221; active = well fitted cell-killing curve with a large enough effect in the repeat runs, not every such curve was filed as active; also: % is scaled to controls: 0 for no effect and ±100 for the full control effect; nearly all actives have a fitted effect of over 50% in size)
Outline: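 Cytotoxicity counter screen run in the FXR-bla reporter wells: HEK 293T cells exposed to compound with 50 uM (final) chenodeoxycholic acid for 16 h, 37 C, then viability measured by CellTiter-Glo luminescence after 30 min, room temperature.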

[7] = molecular target: Vitamin D3 receptor (Homo sapiens) (UniProt P11473); assay: qHTS assay to identify small molecule agonists of the vitamin D receptor (VDR) signaling pathway (AID 743222); also: % is scaled to controls: 0 for no effect and ±100 for the full control effect
Chain of Vitamin D3 receptor (Homo sapiens) (P11473 whole entry, looked up): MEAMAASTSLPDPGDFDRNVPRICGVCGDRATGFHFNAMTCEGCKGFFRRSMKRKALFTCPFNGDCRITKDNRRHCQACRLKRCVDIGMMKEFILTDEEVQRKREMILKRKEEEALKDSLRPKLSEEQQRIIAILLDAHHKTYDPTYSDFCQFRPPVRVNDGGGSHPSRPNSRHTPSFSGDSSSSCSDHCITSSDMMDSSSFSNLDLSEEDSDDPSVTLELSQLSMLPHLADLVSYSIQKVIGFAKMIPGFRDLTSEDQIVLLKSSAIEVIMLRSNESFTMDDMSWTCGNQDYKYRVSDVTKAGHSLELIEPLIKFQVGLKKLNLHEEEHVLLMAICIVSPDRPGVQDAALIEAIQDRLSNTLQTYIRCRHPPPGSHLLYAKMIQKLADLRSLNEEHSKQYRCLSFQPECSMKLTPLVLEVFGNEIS
Outline: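 VDR-bla cells were seeded, left 4 h, treated with compounds in DMSO for 16 h, incubated 2 h at RT with B/G FRET substrate, and read for fluorescence.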

[8] = molecular target: Vitamin D3 receptor (Homo sapiens) (UniProt P11473); assay: qHTS assay to identify small molecule antagonists of the vitamin D receptor (VDR) signaling pathway (AID 743223; active = well fitted inhibition curve with a large enough effect in the signal ratio in the repeat runs, not every such curve was filed as active; the % refers to the signal ratio; also: % is scaled to controls: 0 for no effect and ±100 for the full control effect)
Outline: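 Antagonist mode: compound added to VDR-bla cells alongside agonist 1alpha,25-dihydroxyvitamin D3 (3 nM final), incubation 16 h at 37C. Read-out is LiveBLAzer FRET fluorescence, 2 h at room temperature.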

[9] = qHTS assay to identify small molecule agonists of the vitamin D receptor (VDR) signaling pathway - cell viability counter screen (AID 743224; active = well fitted curve in the direction sought with a large enough effect in the repeat runs; an effect the other way counts as inactive or inconclusive; also: series mostly up to about 63 µM; % is scaled to controls: 0 for no effect and ±100 for the full control effect; nearly all actives have a fitted effect of over 50% in size)
Outline: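 Here cell health was gauged by luminescent ATP detection (CellTiter-Glo, 30 min RT) in VDR-bla cells that had been incubated with test compounds for 16 h at 37C and 5% CO2.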

[10] = qHTS assay to identify small molecule agonists of the NFkB signaling pathway - cell viability counter screen (AID 1159515); also: series mostly up to about 61 µM; % is scaled to controls: 0 for no effect and ±100 for the full control effect; nearly all actives have a fitted effect of over 55% in size
Outline: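 5 hr compound treatment of NFkB-bla ME-180 cells (2,000/well, seeded overnight beforehand), followed by reporter substrate for 1.5 hr. CellTiter-Glo added afterward; luminescence after 30 min RT.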

[11] = qHTS assay to identify small molecule agonists of the endoplasmic reticulum stress response signaling pathway (AID 1159516; active = well fitted activation curve with a large enough effect in the signal ratio in the repeat runs, not every such curve was filed as active; the % refers to the signal ratio; also: % is scaled to controls: 0 for no effect and ±100 for the full control effect)
Outline: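 Reporter HeLa cells (ESRE-beta-lactamase) underwent 5 hr compound incubation at 37 C and 5% CO2 in quantitative HTS format. Detection followed 2 hr of FRET substrate loading at room temperature.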

[12] = qHTS assay to identify small molecule agonists of the endoplasmic reticulum stress response signaling pathway - cell viability counter screen (AID 1159517);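 also: HeLa cells carrying an ER stress response element beta-lactamase reporter; series mostly up to about 61 µM; % is scaled to controls: 0 for no effect and ±100 for the full control effect; nearly all actives have a fitted effect of over 50% in size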
Outline: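 HeLa cells carrying an ESRE-driven beta-lactamase reporter receive compound for 5 hr at 37 C. Cell viability is then gauged with CellTiter-Glo by luminescence, 30 min at room temperature.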

[13] = qHTS assay to identify small molecule antagonists of the retinoid-related orphan receptor gamma (ROR-gamma) signaling pathway - cell viability counter screen (AID 1159520; active = well fitted curve in the direction sought with a large enough effect in the repeat runs; an effect the other way counts as inactive or inconclusive)
Outline: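 Cytotoxicity was read from cellular ATP (CellTiter-Glo luminescence) after 16 hr at 37 C with 1 uM doxycycline induction. The inducer was added 2 hr after compound transfer to Tet-on ROR gamma CHO cells.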

[14] = molecular target: Nuclear receptor ROR-gamma (Homo sapiens) (UniProt P51449); assay: qHTS assay to identify small molecule antagonists of the retinoid-related orphan receptor gamma (ROR-gamma) signaling pathway (AID 1159521; active = well fitted curve in the direction sought with a large enough effect in the repeat runs; an effect the other way counts as inactive or inconclusive)
Outline: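 Antagonist read-out: drop in luminescence (ONE-Glo) from an RORE-LUC reporter in CHO cells with doxycycline-inducible ROR-gamma; 2 hr compound pretreatment, 1 uM doxycycline, 16 hr incubation at 37 C.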

[15] = qHTS assay to identify small molecule agonists of the AP-1 signaling pathway (AID 1159526); also: % is scaled to controls: 0 for no effect and ±100 for the full control effect
[16] = molecular target: Bile acid receptor (Homo sapiens) (UniProt Q96RI1); assay: qHTS assay to identify small molecule antagonists of the farnesoid-X-receptor (FXR) signaling pathway (AID 743217; active = well fitted inhibition curve with a large enough effect in the signal ratio in the repeat runs, not every such curve was filed as active; the % refers to the signal ratio; also: % is scaled to controls: 0 for no effect and ±100 for the full control effect)
Chain of Bile acid receptor (Homo sapiens) (Q96RI1 whole entry, looked up): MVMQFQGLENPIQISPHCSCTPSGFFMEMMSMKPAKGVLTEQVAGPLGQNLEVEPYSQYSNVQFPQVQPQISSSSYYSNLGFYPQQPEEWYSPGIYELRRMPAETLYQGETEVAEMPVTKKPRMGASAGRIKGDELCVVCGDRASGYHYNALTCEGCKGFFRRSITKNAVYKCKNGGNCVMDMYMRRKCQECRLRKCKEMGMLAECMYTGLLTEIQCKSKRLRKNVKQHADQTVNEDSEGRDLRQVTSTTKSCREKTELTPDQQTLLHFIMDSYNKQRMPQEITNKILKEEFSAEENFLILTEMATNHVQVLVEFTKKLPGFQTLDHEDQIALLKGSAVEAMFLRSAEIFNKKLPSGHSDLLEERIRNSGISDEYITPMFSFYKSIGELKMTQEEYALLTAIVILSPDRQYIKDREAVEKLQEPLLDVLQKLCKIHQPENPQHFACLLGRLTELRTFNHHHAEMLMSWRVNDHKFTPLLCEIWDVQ
Outline: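 In this cell-based antagonist screen, inhibition of CDCA-driven (50 uM final) UAS-beta-lactamase expression in HEK 293T cells was measured by FRET fluorescence following 16 h compound exposure at 37 °C.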

[17] = molecular target: Bile acid receptor (Homo sapiens) (UniProt Q96RI1); assay: qHTS assay to identify small molecule agonists of the farnesoid-X-receptor (FXR) signaling pathway (AID 743220; active = well fitted activation curve with a large enough effect in the signal ratio in the repeat runs, not every such curve was filed as active; the % refers to the signal ratio; also: % is scaled to controls: 0 for no effect and ±100 for the full control effect)
Outline: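 Beta-lactamase reporter under UAS control in GeneBLAzer FXR HEK 293T cells (5000/well) measured with LiveBLAzer FRET substrate after 2 h at room temperature. Compound exposure lasted 16 h at 37C.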

[18] = qHTS assay to identify small molecule antagonists of the vitamin D receptor (VDR) signaling pathway - cell viability counter screen (AID 743225; active = well fitted curve in the direction sought with a large enough effect in the repeat runs; an effect the other way counts as inactive or inconclusive)
Outline: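 Cytotoxicity counter screen read by CellTiter-Glo luminescence (30 min, room temperature) in the same wells as the VDR-bla antagonist readout. HEK 293T VDR-UAS-bla cells had 16 h at 37C with compound and 3 nM (final) 1-alpha,25-dihydroxyvitamin D3, then 2 h with FRET substrate.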

[19] = molecular target: Retinoic acid receptor RXR-alpha (Homo sapiens) (UniProt P19793); assay: qHTS assay to identify small molecule agonists of the RXR signaling pathway (AID 1159527); also: % is scaled to controls: 0 for no effect and ±100 for the full control effect; nearly all actives have a fitted effect of over 35% in size
Chain of Retinoic acid receptor RXR-alpha (Homo sapiens) (P19793 whole entry, looked up): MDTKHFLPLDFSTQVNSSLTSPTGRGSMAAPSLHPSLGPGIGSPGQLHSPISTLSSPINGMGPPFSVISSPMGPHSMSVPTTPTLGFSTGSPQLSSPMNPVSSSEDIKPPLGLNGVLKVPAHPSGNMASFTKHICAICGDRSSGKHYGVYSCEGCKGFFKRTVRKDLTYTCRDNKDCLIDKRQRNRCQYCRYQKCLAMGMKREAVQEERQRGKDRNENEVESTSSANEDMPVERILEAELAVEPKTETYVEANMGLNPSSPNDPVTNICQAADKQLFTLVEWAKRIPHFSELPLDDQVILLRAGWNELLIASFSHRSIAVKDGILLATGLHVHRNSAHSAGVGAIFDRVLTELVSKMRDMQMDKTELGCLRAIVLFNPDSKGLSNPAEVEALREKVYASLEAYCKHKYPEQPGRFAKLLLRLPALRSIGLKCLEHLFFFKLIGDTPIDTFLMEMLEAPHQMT
Outline: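 Agonist-mode beta-lactamase reporter assay: HEK 293T RXR-alpha-UAS-bla cells treated 16 hr at 37 C with compounds, 9-cis retinoic acid as positive control. LiveBLAzer FRET substrate, 405 nm excitation, 460/530 nm emission.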

[20] = qHTS assay to identify small molecule agonists of the AP-1 signaling pathway - cell viability counter screen (AID 1159525); also: nearly all actives have a fitted effect of over 55% in size
Outline: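 Luminescent ATP readout (Cell Titer Glo, 30 min RT), normalised to DMSO and tetra n-octyl ammonium bromide controls. Cells were ME-180 AP-1-bla in 0.5% dialyzed FBS Opti-MEM, with a 5 h, 37 °C compound exposure.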

OCCc1ccccn1
inactive: outcome [1] | outcome [2] | outcome [3] | outcome [4] | outcome [5] | outcome [6] | outcome [7] | outcome [8] | outcome [9] | outcome [10] | outcome [11] | outcome [12] | outcome [13] | Potency [14] | outcome [15]

NC(=O)NC1N=C([O][Al])NC1=O (stereo unspecified)
inactive: outcome [3] | outcome [16] | outcome [5] | outcome [17] | outcome [6] | outcome [9] | outcome [18] | outcome [10] | outcome [11] | outcome [12] | outcome [13] | Potency [14] | outcome [15] | Potency [19]

CCCC(C)C(=O)OCC (stereo unspecified)
inactive: outcome [1] | outcome [2] | outcome [3] | outcome [5] | outcome [6] | outcome [7] | outcome [8] | outcome [9] | outcome [10] | outcome [11] | outcome [12] | outcome [13] | outcome [20] | outcome [15] | Potency [19]

CCOC(=O)C(=O)CCCCCCl
inactive: outcome [1] | outcome [2] | outcome [3] | outcome [4] | outcome [5] | outcome [17] | outcome [6] | outcome [7] | outcome [8] | outcome [9] | outcome [18] | outcome [10] | outcome [11] | outcome [12] | outcome [13] | outcome [20] | outcome [15] | Potency [19]

C=CCCC(=O)O
inactive: outcome [1] | outcome [2] | outcome [4] | outcome [5] | outcome [6] | outcome [7] | outcome [9] | outcome [10] | outcome [11] | outcome [12] | outcome [13] | Potency [14] | outcome [15] | Potency [19]

Cc1ncc([C@@H](CCCCCCc2ccc3c(n2)NCCC3)CC(=O)O)cn1
inactive: outcome [1] | outcome [2] | outcome [3] | outcome [5] | outcome [17] | outcome [6] | outcome [7] | outcome [9] | outcome [18] | outcome [10] | outcome [11] | outcome [12] | outcome [13] | Potency [14] | outcome [15] | Potency [19]

C=C(C)C(=O)OCC(O)CO (stereo unspecified)
inactive: outcome [1] | outcome [2] | outcome [3] | outcome [4] | outcome [16] | outcome [5] | outcome [17] | outcome [6] | outcome [7] | outcome [8] | outcome [18] | outcome [10] | outcome [11] | outcome [12] | outcome [13] | Potency [14] | outcome [15]

O=C(O)CCSCCC(=O)O
inactive: outcome [1] | outcome [2] | outcome [3] | outcome [4] | outcome [5] | outcome [6] | outcome [9] | outcome [10] | outcome [11] | outcome [12] | outcome [13] | Potency [14] | outcome [15] | Potency [19]

CCCCN1C=CN(C)C1
inactive: outcome [1] | outcome [2] | outcome [3] | outcome [4] | outcome [5] | outcome [7] | outcome [8] | outcome [18] | outcome [10] | outcome [11] | outcome [12] | activity, negative = cytotoxicity [13] 1.65% [at 19 µM] | viability change, negative = cytotoxic [20] 3.01% [at 15.8 µM] | activation [15] -8.87% [at 15.8 µM] | activation [19] 3.97% [at 15.8 µM]

COc1cc(C(=O)NCc2ccc(OCCN(C)C)cc2)cc(OC)c1OC
inactive: outcome [1] | outcome [2] | outcome [4] | outcome [6] | outcome [9] | outcome [18] | outcome [10] | outcome [11] | outcome [12] | outcome [13] | Potency [14] | outcome [15] | Potency [19]

COc1cc2c(cc1OC)-c1cc3ccc(OC)c(OC)c3c[n+]1CC2
inactive: outcome [1] | outcome [5] | outcome [6] | outcome [9] | outcome [10] | outcome [11] | outcome [12] | outcome [13] | outcome [20] | outcome [15] | Potency [19]

CO[Si](C)(OC)c1ccccc1
inactive: outcome [2] | outcome [3] | outcome [6] | outcome [7] | outcome [9] | outcome [18] | outcome [10] | outcome [11] | outcome [12] | outcome [13] | outcome [20] | outcome [15] | Potency [19]

CCN(CC#N)c1cccc(C)c1
inactive: outcome [1] | outcome [2] | outcome [4] | outcome [6] | outcome [7] | outcome [8] | outcome [9] | outcome [18] | outcome [10] | outcome [11] | outcome [12] | outcome [13] | outcome [20] | outcome [15] | Potency [19]

CCNS(=O)(=O)c1ccc(C)cc1
inactive: outcome [1] | outcome [2] | outcome [3] | outcome [4] | outcome [6] | outcome [9] | outcome [18] | outcome [10] | outcome [11] | outcome [12] | outcome [13] | outcome [20] | outcome [15] | Potency [19]

O=[N+]([O-])c1ccc(/C=N\O)o1
inactive: outcome [1] | outcome [6] | outcome [8] | outcome [9] | outcome [18] | outcome [10] | outcome [11] | outcome [12] | outcome [13] | Potency [14] | outcome [15] | Potency [19]

COc1cc(-c2ccc(=O)[nH]n2)ccc1OC(F)F
inactive: outcome [1] | outcome [3] | outcome [16] | outcome [17] | outcome [6] | outcome [9] | outcome [18] | outcome [10] | outcome [11] | outcome [12] | outcome [13] | Potency [14] | outcome [15] | Potency [19]

CN(C)CCCN(C)CCCN(C)C
inactive: outcome [1] | outcome [3] | outcome [4] | outcome [16] | outcome [5] | outcome [17] | outcome [6] | outcome [9] | outcome [18] | outcome [10] | outcome [11] | outcome [12] | outcome [13] | outcome [20] | outcome [15] | Potency [19]
